Test [1] has as its target Death-associated protein kinase 2 (Homo sapiens) (UniProt Q9UIK4). To be noted: at 1 µM.
Test [2] shares this target. To be noted: at 10 µM.
The target in test [3] is T1, Myotonin-protein kinase (Homo sapiens) (UniProt Q09013).
T1 sequence (whole entry): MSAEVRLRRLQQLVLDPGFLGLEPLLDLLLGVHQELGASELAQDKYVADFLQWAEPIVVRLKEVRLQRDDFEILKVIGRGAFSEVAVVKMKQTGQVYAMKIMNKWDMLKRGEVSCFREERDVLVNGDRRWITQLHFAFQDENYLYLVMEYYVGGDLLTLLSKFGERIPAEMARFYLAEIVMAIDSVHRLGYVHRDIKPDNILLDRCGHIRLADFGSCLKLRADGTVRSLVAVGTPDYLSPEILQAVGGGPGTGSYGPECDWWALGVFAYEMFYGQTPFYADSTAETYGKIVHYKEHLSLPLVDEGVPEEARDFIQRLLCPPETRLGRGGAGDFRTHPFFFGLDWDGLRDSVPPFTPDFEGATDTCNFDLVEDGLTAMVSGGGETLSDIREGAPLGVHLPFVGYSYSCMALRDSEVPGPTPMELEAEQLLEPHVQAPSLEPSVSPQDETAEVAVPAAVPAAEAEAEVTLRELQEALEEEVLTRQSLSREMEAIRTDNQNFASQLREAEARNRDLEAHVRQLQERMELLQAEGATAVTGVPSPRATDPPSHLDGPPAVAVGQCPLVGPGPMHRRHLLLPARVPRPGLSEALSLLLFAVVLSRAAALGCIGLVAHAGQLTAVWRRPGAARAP
To be noted: at 1 µM.

Test [4] has as its target T1, Myotonin-protein kinase (Homo sapiens). To be noted: at 10 µM.
In test [5] the target is T2, Serine/threonine-protein kinase 17A (Homo sapiens) (UniProt Q9UEE5).
T2 sequence (whole entry): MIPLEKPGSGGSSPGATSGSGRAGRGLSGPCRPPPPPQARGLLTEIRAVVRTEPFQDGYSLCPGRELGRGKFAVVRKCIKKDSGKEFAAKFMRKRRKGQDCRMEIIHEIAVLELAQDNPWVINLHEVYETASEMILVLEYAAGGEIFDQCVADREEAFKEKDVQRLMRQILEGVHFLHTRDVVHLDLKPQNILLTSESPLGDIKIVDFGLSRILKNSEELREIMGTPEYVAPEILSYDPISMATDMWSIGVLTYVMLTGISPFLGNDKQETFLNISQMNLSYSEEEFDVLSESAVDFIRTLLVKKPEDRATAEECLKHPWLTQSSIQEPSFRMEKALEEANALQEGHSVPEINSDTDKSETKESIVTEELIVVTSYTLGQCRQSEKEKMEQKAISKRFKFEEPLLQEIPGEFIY
To be noted: at 1 µM.

The target of test [6] is T2, Serine/threonine-protein kinase 17A (Homo sapiens). To be noted: at 10 µM.
Test [7] concerns the target T3, Dual specificity tyrosine-phosphorylation-regulated kinase 2 (Homo sapiens) (UniProt Q92630).
T3 sequence (whole entry): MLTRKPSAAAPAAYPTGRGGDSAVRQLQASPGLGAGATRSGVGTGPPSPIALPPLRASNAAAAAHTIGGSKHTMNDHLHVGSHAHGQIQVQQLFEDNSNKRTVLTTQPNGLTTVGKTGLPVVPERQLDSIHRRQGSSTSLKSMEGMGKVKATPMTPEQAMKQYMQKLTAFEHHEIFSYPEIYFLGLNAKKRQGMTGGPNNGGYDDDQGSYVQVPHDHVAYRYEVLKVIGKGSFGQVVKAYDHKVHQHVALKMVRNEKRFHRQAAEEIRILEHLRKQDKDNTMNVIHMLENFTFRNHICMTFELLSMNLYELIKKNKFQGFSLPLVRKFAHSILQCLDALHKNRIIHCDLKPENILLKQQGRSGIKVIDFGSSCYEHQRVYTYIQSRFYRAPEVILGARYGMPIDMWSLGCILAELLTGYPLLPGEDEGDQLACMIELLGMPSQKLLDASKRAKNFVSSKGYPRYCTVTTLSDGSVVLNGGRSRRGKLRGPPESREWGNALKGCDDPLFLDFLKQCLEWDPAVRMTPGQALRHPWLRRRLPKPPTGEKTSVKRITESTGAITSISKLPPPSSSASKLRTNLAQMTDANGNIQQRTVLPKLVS
To be noted: at 1 µM.

The target of test [8] is T3, Dual specificity tyrosine-phosphorylation-regulated kinase 2 (Homo sapiens). To be noted: at 10 µM.
Test [9] addresses T4, Ephrin type-A receptor 1 (Homo sapiens) (UniProt P21709).
T4 sequence (whole entry): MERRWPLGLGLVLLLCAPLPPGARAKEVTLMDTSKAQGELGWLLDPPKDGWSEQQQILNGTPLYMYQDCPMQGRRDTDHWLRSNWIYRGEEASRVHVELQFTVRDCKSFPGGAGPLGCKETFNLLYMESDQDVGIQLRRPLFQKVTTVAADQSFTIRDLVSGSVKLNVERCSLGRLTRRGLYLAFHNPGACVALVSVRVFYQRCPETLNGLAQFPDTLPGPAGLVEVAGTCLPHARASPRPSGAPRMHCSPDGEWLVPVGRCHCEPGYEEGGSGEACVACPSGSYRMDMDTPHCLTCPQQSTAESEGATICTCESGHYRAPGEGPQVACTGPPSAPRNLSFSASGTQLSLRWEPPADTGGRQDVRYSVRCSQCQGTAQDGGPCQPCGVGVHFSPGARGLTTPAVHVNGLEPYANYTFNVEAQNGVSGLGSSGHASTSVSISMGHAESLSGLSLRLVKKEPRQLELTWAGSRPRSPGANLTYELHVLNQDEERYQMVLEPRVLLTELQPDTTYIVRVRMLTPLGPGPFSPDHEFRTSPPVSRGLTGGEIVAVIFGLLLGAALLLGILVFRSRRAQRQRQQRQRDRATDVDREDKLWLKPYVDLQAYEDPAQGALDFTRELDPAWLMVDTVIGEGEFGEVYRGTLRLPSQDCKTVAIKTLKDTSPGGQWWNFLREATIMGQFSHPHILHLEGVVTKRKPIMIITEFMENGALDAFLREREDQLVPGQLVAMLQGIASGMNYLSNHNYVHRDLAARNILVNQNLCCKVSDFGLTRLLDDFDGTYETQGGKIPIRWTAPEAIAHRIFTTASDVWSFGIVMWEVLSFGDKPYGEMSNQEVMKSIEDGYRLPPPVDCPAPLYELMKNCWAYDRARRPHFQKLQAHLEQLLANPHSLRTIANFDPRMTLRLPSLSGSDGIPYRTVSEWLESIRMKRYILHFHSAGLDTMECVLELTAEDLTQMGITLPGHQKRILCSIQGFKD
To be noted: at 1 µM.

Test [10] addresses T4, Ephrin type-A receptor 1 (Homo sapiens). To be noted: at 10 µM.
The target in test [11] is Ephrin type-A receptor 2 (Homo sapiens) (UniProt P29317). To be noted: at 1 µM.
Test [12] has the same target. To be noted: at 10 µM.
The target in test [13] is Death-associated protein kinase 1 (Homo sapiens) (UniProt P53355). To be noted: at 1 µM.
The target is the same in test [14]. To be noted: at 10 µM.
The target in test [15] is T5, Serine/threonine-protein kinase DCLK2 (Homo sapiens) (UniProt Q8N568).
T5 sequence (whole entry): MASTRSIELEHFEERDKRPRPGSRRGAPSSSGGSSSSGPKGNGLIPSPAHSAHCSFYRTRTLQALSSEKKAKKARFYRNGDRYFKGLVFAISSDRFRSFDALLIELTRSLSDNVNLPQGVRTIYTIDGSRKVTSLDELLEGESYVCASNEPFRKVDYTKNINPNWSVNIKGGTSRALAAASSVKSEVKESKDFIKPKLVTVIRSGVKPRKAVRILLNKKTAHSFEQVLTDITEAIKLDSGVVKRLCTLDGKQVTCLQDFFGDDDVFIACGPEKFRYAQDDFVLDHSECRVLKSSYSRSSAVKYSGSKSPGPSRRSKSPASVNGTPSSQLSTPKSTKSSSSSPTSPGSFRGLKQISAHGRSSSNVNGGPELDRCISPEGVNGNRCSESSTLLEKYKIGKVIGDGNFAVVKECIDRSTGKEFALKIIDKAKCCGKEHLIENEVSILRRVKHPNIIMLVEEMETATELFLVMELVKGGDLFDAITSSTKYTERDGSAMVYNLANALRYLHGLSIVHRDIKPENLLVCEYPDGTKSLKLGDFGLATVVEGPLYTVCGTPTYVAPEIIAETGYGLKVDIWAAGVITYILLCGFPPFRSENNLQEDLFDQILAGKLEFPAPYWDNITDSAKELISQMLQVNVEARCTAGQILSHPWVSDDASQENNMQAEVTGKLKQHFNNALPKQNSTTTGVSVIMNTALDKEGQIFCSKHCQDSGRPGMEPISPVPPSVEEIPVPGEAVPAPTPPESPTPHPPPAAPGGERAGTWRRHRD
To be noted: at 1 µM.

The target of test [16] is T5, Serine/threonine-protein kinase DCLK2 (Homo sapiens). To be noted: at 10 µM.
Test [17] addresses T6, Discoidin domain-containing receptor 2 (Homo sapiens) (UniProt Q16832).
T6 sequence (whole entry): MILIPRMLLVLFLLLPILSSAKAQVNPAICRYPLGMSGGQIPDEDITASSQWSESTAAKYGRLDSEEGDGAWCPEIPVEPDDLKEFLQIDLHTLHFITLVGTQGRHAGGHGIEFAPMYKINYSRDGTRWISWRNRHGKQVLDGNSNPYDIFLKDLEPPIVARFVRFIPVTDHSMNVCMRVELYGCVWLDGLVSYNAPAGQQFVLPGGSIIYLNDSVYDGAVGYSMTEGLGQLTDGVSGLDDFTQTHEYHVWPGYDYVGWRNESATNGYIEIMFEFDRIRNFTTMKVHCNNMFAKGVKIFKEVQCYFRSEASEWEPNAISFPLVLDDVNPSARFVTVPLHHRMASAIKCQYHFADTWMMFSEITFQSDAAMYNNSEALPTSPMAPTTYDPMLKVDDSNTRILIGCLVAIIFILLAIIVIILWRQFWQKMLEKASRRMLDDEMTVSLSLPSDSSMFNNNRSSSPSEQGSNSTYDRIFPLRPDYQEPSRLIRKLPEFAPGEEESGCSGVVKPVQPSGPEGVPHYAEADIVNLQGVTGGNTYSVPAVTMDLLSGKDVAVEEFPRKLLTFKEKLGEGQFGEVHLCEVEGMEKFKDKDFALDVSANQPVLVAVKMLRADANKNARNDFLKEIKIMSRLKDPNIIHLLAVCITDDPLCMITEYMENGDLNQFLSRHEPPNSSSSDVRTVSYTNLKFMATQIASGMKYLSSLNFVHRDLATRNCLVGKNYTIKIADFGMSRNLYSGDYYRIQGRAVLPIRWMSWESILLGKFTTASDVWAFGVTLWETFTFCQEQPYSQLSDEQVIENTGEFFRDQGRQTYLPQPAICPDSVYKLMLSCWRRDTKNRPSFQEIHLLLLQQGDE
To be noted: at 1 µM.

Test [18] deals with T6, Discoidin domain-containing receptor 2 (Homo sapiens). To be noted: at 10 µM.
Test [19] concerns the target T7, Ephrin type-A receptor 3 (Homo sapiens) (UniProt P29320).
T7 sequence (whole entry): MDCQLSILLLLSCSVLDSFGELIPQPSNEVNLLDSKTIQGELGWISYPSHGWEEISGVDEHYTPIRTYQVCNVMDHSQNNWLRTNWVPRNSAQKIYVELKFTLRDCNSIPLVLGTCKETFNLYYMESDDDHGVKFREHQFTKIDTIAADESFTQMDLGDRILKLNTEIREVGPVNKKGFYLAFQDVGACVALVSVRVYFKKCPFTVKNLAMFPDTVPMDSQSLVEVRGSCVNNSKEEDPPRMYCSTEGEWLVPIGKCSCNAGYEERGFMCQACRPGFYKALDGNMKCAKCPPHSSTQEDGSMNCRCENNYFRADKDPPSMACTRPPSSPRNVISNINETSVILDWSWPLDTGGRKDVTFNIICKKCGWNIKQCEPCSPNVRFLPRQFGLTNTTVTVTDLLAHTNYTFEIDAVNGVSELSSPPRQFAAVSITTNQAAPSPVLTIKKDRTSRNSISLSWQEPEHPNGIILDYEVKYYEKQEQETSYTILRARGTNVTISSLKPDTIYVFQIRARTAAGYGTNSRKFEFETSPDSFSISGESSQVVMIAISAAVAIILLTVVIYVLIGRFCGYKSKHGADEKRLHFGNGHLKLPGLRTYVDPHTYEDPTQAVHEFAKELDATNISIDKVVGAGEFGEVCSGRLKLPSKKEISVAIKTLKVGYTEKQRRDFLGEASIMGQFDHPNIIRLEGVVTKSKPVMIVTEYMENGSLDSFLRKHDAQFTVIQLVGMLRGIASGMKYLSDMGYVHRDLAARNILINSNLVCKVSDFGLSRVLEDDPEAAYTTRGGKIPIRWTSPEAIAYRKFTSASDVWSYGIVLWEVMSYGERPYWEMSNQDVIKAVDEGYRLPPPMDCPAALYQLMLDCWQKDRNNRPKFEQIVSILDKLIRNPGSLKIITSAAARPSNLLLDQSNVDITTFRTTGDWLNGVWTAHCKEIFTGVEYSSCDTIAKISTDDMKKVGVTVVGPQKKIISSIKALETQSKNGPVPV
To be noted: at 1 µM.

In ChEMBL document CHEMBL2218924, “A broad activity screen in support of a chemogenomic map for kinase signalling research and drug discovery” (Biochem J, 2013) one finds residual activity data, which are given here for 3 compounds.

Ephrin type-A receptor 2 (Homo sapiens), sequence (P29317 whole entry): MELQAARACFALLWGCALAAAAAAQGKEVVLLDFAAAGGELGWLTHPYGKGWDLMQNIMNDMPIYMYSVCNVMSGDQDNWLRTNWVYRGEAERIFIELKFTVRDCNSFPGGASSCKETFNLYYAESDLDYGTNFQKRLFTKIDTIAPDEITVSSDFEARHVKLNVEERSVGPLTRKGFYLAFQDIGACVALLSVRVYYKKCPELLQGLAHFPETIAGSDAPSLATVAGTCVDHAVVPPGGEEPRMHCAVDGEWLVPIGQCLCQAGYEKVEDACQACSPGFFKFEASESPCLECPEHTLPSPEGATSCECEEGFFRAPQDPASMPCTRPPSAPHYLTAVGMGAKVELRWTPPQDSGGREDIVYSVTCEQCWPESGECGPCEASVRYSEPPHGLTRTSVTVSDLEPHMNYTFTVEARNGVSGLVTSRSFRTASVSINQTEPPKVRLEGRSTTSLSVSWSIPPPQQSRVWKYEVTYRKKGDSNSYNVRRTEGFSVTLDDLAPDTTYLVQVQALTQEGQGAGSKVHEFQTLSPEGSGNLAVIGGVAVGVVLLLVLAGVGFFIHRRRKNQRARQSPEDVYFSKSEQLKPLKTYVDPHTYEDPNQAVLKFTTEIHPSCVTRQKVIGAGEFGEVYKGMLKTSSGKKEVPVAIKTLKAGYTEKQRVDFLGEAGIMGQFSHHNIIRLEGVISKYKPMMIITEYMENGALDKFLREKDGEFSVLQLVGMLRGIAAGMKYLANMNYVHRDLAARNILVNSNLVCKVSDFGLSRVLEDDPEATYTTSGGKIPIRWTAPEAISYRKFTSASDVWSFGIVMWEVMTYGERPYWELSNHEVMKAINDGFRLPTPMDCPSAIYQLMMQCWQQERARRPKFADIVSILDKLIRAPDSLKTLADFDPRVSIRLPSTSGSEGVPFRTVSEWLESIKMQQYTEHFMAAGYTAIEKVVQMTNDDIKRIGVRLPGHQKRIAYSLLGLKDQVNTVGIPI
Death-associated protein kinase 1 (Homo sapiens), sequence (P53355 whole entry, looked up): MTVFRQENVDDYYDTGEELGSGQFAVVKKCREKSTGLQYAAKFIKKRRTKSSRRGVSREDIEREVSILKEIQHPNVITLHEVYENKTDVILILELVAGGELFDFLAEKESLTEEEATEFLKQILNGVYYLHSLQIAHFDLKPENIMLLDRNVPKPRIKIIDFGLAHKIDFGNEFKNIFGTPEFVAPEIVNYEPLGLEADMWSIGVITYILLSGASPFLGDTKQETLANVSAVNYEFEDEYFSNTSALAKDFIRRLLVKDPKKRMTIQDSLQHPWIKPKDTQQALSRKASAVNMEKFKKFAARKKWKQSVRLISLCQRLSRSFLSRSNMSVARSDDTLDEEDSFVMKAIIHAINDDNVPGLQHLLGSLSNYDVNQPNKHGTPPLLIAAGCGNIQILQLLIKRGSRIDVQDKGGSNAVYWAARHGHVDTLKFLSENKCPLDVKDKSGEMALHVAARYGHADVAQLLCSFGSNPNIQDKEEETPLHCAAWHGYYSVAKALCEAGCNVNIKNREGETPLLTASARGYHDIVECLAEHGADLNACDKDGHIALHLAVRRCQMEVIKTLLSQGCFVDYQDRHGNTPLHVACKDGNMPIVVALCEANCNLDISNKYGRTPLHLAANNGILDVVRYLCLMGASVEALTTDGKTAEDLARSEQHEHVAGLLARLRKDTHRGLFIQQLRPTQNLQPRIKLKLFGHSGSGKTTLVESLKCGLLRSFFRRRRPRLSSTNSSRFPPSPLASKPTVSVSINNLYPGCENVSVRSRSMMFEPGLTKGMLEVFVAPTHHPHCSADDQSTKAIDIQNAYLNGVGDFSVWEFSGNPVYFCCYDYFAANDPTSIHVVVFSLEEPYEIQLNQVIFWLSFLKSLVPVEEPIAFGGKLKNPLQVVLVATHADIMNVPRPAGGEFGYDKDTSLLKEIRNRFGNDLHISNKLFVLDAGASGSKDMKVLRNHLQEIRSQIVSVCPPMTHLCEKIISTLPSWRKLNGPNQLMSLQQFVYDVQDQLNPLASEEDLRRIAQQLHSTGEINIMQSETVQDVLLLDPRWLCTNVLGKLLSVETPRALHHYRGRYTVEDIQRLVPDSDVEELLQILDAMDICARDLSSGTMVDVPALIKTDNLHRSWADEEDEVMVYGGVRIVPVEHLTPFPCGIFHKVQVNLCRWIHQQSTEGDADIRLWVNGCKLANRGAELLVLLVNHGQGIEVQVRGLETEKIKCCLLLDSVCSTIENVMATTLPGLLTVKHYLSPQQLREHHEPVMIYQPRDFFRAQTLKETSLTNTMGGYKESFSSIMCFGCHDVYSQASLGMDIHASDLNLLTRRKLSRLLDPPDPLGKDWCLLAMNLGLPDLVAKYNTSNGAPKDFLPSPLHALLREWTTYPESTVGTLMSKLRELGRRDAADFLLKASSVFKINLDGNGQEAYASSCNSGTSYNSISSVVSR
Death-associated protein kinase 2 (Homo sapiens), sequence (Q9UIK4 whole entry, looked up): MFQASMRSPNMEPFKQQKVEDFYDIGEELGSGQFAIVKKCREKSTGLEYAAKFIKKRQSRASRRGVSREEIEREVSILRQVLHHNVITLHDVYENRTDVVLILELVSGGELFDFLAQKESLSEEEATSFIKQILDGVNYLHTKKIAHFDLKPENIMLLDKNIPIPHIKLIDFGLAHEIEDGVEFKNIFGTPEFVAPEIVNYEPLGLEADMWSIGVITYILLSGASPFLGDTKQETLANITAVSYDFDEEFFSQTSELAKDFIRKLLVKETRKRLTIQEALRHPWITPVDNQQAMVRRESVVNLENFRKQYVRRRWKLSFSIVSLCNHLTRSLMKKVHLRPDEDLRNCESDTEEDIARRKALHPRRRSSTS

Consider `O=C1c2ccccc2-c2nc3nnnn3nc21`, for which the residual activity (in general, the signal under treatment as a percentage of the control signal) in test [1] came out at 101%; in [2] it was 114%; in test [3], 127%; in test [4], 148%; in test [5] it was 108%; in test [6], 114%. Also, the residual activity in [7] is 101%; in test [8], 100%; in test [9], 100%; in [10], 123%; in [11], 107%; in test [12] it was 116%.
As to `O=[N+]([O-])/C=C/c1ccc2c(c1)OCO2`, the residual activity in [13] was found to be 85%; in [14] it was 90%; in test [1], 95%; in test [2] it was 127%; in test [15], 63%; in test [16] it was 68%. Moreover, the residual activity in test [17] was determined as 100%; in [18], 97%; in test [3] it was 137%; in test [4], 134%; in test [5], 119%; in test [6], 63%. Besides, the residual activity in test [7] came out at 101%; in test [8], 106%; in test [9], 95%; in [10], 102%; in test [11], 106%; in [12], 115%. Further, the residual activity in test [19] turned out to be 115%.
On to `CN(C)c1ccc(/C=C2\C(=O)Nc3ccccc32)cc1`, for which, in [13], the residual activity amounted to 102%.
